PubChem BioAssay AID1985 (Southern Research Specialized Biocontainment Screening …, 2009)
The campaign covered roughly 2,300 compounds. About 1,000 (43%) were called active. The rule behind the calls is not given here. So high a share suggests a set chosen from earlier hits. This is one part of the list. A call without a number means that no potency is given here. Potency and affinity values are given separately.

Experiment: modified counter assay using GFP fluorescence, PhoP regulon inhibitor project, dose response (AID 1985)
Conditions: S. Typhi, 4 h; series mostly up to 150 µM

Row | SMILES | outcome
1 | O=C(OCc1nc2ccccc2s1)c1ccco1 | inactive
2 | O=C(O)CC/C(=C\c1ccccc1[N+](=O)[O-])c1nc2ccccc2s1 | inactive
3 | O=C1CCCC(=O)N1c1ccc(N2CCOCC2)c([N+](=O)[O-])c1 | inactive
4 | CCn1cc(C(=O)NCCc2ccccc2)c(=O)c2cc(F)c(N3CCN(C)CC3)cc21 | inactive
5 | CN(C)CCN1C(=O)C(O)=C(C(=O)c2cc3ccccc3o2)C1c1ccccn1 (stereo not given) | inactive
6 | O=C(Cn1nc(Cc2ccncc2)c2ccccc2c1=O)Nc1cccnc1Cl | inactive
7 | COc1ccc(N(CCCN2C(=O)c3cccc4cccc(c34)C2=O)C(=O)c2cccnc2)cc1 | inactive
8 | O=C(c1ccco1)N1CCCN(Cc2nc(-c3ccc4c(c3)OCO4)no2)CC1 | inactive
9 | O=C(NCc1ccc2c(c1)OCO2)c1ccc2c(c1)C(=O)N(Cc1cccnc1)C2=O | inactive
10 | C1CCC(n2nnnc2CN2CCN(C3CCCC3)CC2)CC1 | inactive
11 | CCN(CC)CCOC(=O)c1ccc(N/C=C(/C#N)c2nc(-c3ccc(OC)c(OC)c3)cs2)cc1 | inactive
12 | Cc1ccc(-n2ncc3c(=O)[nH]cnc32)c(C)c1 | inactive
13 | O=C(Nc1cccc(OCC(=O)N2CCOCC2)c1)c1cccc([N+](=O)[O-])c1 | inactive
14 | N/C(=N\OC(=O)N1CCOCC1)c1ccccc1 | inactive
15 | O=C1c2ccccc2C(=O)C1(CO)c1ccc(OC(F)F)cc1 | inactive
16 | Cc1nnc(SCC(=O)Nc2cc(S(=O)(=O)N3CCCC3)ccc2Cl)s1 | inactive
17 | COc1ccc(C)cc1S(=O)(=O)N1CCCC(C(=O)NCC2CCCO2)C1 (stereo not given) | inactive
18 | COC(=O)C1=C(C(=O)OC)SC(=C2C(=S)C(C)(C)N(C(=O)C3CC3)c3ccccc32)S1 | inactive
19 | O=C(NCC1CC1)Nc1cccs1 | inactive
20 | CC(C)(C)NC(=O)NC(=O)COC(=O)CCC1CCCC1 | inactive
21 | Cc1c(C(=O)O)oc2c3c(ccc12)OCCO3 | inactive
22 | c1ccc(CNc2nc(N3CCN(Cc4ccccc4)CC3)nc3ccccc23)cc1 | inactive

Row | SMILES | outcome
23 | CC(Nc1nc(N2CCCCC2)nc2ccccc12)c1ccccc1 (stereo not given) | inactive
24 | COc1ccc(C(CC(=O)O)NC(=O)C2CCCCC2)cc1 (stereo not given) | inactive
25 | COc1ccc(N2CCN(C(CNC(=O)c3ccc4c(c3)OCO4)c3ccco3)CC2)cc1 (stereo not given) | inactive
26 | CCCOc1ccc(-c2cn3ccccc3n2)cc1 | inactive
27 | COC(=O)c1ccc(NC(=O)c2ccccc2N(C)S(=O)(=O)c2ccccc2)cc1 | inactive
28 | Cc1cccc(N2CCN(C(=O)CCN3C(=S)NC(C)(C)CC3C)CC2)c1C (stereo not given) | inactive
29 | CC(C)OCCCn1c(=S)[nH]c2cc3c(cc2c1=O)OCO3 | inactive
30 | O=C(NCc1ccccn1)c1nc(Cn2ccc([N+](=O)[O-])n2)no1 | inactive
31 | CC(C)c1ccc(N(C(=O)C(F)(F)F)C(C(=O)NC2CCCCC2)c2ccncc2)cc1 (stereo not given) | inactive
32 | O=C(CN1CCCC1)Nc1ccc(-c2nc3cc(NC(=O)CN4CCCC4)ccc3o2)cc1 | inactive
33 | CC(=O)c1c(N2CCN(c3cccc(Cl)c3)CC2)nc(=S)n(-c2ccccc2)c1C | inactive
34 | COc1cccc(NC(=O)CSc2nncn2-c2ccccn2)c1 | inactive
35 | COc1ccc(Nc2nc(-c3ccccc3)nc3ccccc23)cc1S(=O)(=O)N1CCOCC1 | inactive
36 | COc1ccc(OC)c(CCNC(=O)CS(=O)(=O)Cc2nc(-c3ccccc3C)oc2C)c1 | inactive
37 | COC(=O)c1ccc(Cn2c(O)c(N=NC(N)=S)c3ccccc32)o1 | inactive
38 | c1ccc(CSc2ccc(-c3cccs3)nn2)nc1 | inactive
39 | Cc1ccc2[nH]cc(CCNC(=O)c3cccnc3)c2c1 | inactive
40 | CCc1nnc(NC(=O)c2ccc(S(C)(=O)=O)cc2)s1 | inactive
41 | COc1ccc(-c2csc(N)n2)cc1F | inactive
42 | Cc1cc(C)cc(NC(=O)CSc2nnc(CNC(=O)c3cccs3)o2)c1 | inactive
43 | Nc1nc(SCC(=O)N2CCCC2)[nH]c(=O)c1NC(=O)c1cccs1 | inactive
44 | O=C(Nc1ccc(Cc2ccncc2)cc1)c1cccs1 | inactive

Row | SMILES | outcome
45 | CC(C)(C)n1nc2c(c1NC(=O)c1cccs1)CS(=O)C2 (stereo not given) | inactive
46 | Cc1ccc(NC(=O)OCc2cccs2)cc1 | inactive
47 | CCc1ccc2c(c1)CCCN2C(=O)c1ccccc1C(=O)O | inactive
48 | CC1Cc2ccccc2N1S(=O)(=O)c1cccc(C(=O)N2CC(=O)Nc3ccccc32)c1 (stereo not given) | inactive
49 | Cc1noc(C)c1CCC(=O)N1CCCC(CCC(=O)NCc2ccc(F)c(F)c2)C1 (stereo not given) | inactive
50 | COc1ccc(NS(=O)(=O)c2cc(NC(=O)c3ccc(C)s3)ccc2N2CCOCC2)cc1 | inactive
51 | CCCC(=O)c1c(NC)cc(C)oc1=O | inactive
52 | CCOC(=O)C1=C(O)c2ccccc2C(=O)/C1=C\c1ccc(C)cc1 | inactive
53 | CCOc1cc(C2NC(=O)N(C)C(C)=C2[N+](=O)[O-])ccc1OC(C)=O (stereo not given) | inactive
54 | CCc1nc(N)nc(N)c1-c1ccc(Cl)cc1 | inactive
55 | CCNc1nc(N)nc(Oc2ccc(OCCOc3ccc(Cl)cc3Cl)nn2)n1 | inactive
56 | NCCCCCc1nnc(SCc2ccc(Cl)cc2Cl)o1 | inactive
57 | COc1ccc(C2C(C#N)=C(N)Oc3n[nH]c(C)c32)cc1CSc1ccccn1 (stereo not given) | inactive
58 | COc1ccc(OCC(=O)Nc2ccc3c(c2)nc(CCN2CCC(C)CC2)n3C)cc1 | inactive
59 | COc1ccc(CCNC2CCCCC2)cc1 | inactive
60 | CCOC(=O)c1cccc(NC(=O)C2CCC(CNc3c(N4CCOCC4)c(=O)c3=O)CC2)c1 (stereo not given) | inactive
61 | Cc1ccc(-c2c(C)n([O-])c3c([n+]2=O)CCCC3)o1 | inactive
62 | O=C(CSc1ccc(Cl)cc1)c1ccco1 | inactive
63 | O=C(CCNC(=O)c1ccco1)Nc1cccc(Br)c1 | inactive
64 | OCCN1CCN(CCCN2c3ccccc3Sc3ccc(C(F)(F)F)cc32)CC1 | inactive
65 | CSc1ccc2c(c1)N(CCC1CCCCN1C)c1ccccc1S2 (stereo not given) | inactive
66 | Cc1cc(Cl)ccc1OCCCC(=O)N1CCCc2ccccc21 | inactive

Row | SMILES | outcome
67 | c1ccc2c(c1)OC(CCCN1CCCCC1)c1ccccc1S2 (stereo not given) | inactive
68 | c1ccc(-c2nc(NC3CC3)nc(-n3ccnc3)n2)cc1 | inactive
69 | COc1ccc(C2C(C(=O)NCc3cccnc3)c3ccccc3C(=O)N2C)cc1OC (stereo not given) | inactive
70 | c1ccc2cc3c(NCCN4CCOCC4)ccnc3cc2c1 | inactive
71 | N#Cc1nc(Cc2ccccc2)oc1NCCN1CCOCC1 | inactive
72 | COC(=O)c1ccc(CSc2nc3ccccc3c(=O)n2-c2ccc(OC)c(OC)c2)o1 | inactive
73 | Cc1c(/C=N/NC(=O)c2ccc3c(c2)OCO3)cnn1C | inactive
74 | COc1ccc(C(=O)O/N=C2\C(=O)N(C)c3ccccc32)cc1 | inactive
75 | O=C(Nc1ccc(N2CCOCC2)cc1)C1CCN(S(=O)(=O)c2ccccc2F)CC1 | inactive
76 | CCc1cccc2c(C=C(C#N)C#N)cn(CC(=O)N3CCCCCC3)c12 | inactive
77 | CC(=O)NCc1ccc(C(=O)CCl)cc1 | inactive
78 | CCOC(=O)c1ccc(S(=O)(=O)N2CCN(CCC#N)CC2)cc1 | inactive
79 | CN(C)[C@@H]1C(=O)C(C(N)=O)=C(O)[C@@]2(O)C(=O)C3=C(O)c4c(O)cccc4[C@@](C)(O)C3[C@H](O)C12 (stereo not given in full) | inactive
80 | O=C1c2c(O)ccc(O)c2C(=O)c2c(NCCNCCO)ccc(NCCNCCO)c21 | inactive
81 | C[C@@H](NC(=O)/C(C#N)=C/c1ccc(O)c(O)c1)c1ccccc1 | inactive
82 | Cc1nc2cc(C(=O)N3CCC4(CC3)OCCO4)ccc2n1-c1cccc(F)c1 | inactive
83 | COC(=O)C1=C(C)N(Cc2ccco2)C(=O)N[C@H]1c1ccc(Br)cc1 | inactive
84 | COC(=O)C1=C(C)N(CC2CC2)C(=O)N[C@H]1c1ccc(Br)cc1 | inactive
85 | COc1ccc2c(C(=O)CN(C)C3CCCCC3)c[nH]c2c1 | inactive
86 | COc1ccc(CC(=O)N(Cc2cc3cc(OC)ccc3[nH]c2=O)C(C)C)cc1 | inactive
87 | COC(=O)NNS(=O)(=O)c1ccc(C)cc1 | inactive
88 | Cc1cc([N+](=O)[O-])nn1CC(=O)Nc1cccc2nonc12 | inactive

Row | SMILES | outcome
89 | N#CCC(=O)N/N=C/c1ccccc1Cl | inactive
90 | Cc1[nH]nc2c1C1(CCC3(CC1)OCCO3)C(C#N)=C(N)O2 | inactive
91 | NC(=O)COc1c(-c2ccco2)oc2ccccc2c1=O | inactive
92 | O=C(NNC(=O)c1cccs1)c1ccc2ccccc2c1 | inactive
93 | COc1ccc(-c2nc3ccc(C(=O)NCC(OC)OC)cc3nc2-c2ccc(OC)cc2)cc1 | inactive
94 | CCOC(=O)c1cccc(NC(=O)c2cccs2)c1 | inactive
95 | COC(=O)c1ccc(NC(=S)NNC(=O)c2ccccc2)cc1 | inactive
96 | COc1ccc(-c2noc(CCC(=O)Nc3cccc(C)c3)n2)cc1 | inactive
97 | CCCOc1ccc(C2C(C(=O)c3ccc(C)o3)=C(O)C(=O)N2CCCn2ccnc2)cc1 (stereo not given) | inactive
98 | Clc1ccc(-c2cc(C3CCNCC3)[nH]n2)c(Cl)c1 | inactive
99 | C=CCn1c(C)c(C(C)=O)c(SC)nc1=S | inactive
100 | COc1ccc(CNC(=O)C(c2cccs2)N(C(=O)c2csnn2)C2CC2)cc1 (stereo not given) | inactive
101 | COCCN1C(=O)C(=O)/C(=C(/O)c2cccc(OC)c2)C1c1ccncc1 (stereo not given) | inactive
102 | CCC1(CC)C(=O)NC(=O)NC1=Nc1cccc(OC)c1 | inactive
103 | CCC(=O)c1ccc(OCC(O)CNCCc2ccc(Cl)cc2)cc1 (stereo not given) | inactive
104 | Cn1c(=O)cc(SCC(=O)N2CCN(C3CCCCC3)CC2)c2ccccc21 | inactive
105 | Cn1c(C(O)c2ccccc2F)nc(Cl)c1Cl (stereo not given) | inactive
106 | CSc1ccccc1NC(=O)CN1CCCCC1C (stereo not given) | inactive
107 | CNS(=O)(=O)c1cccc(C(=O)OCc2cc(=O)oc3c(C)c(O)ccc23)c1 | inactive
108 | O=C(N/N=C/c1ccc(F)c(F)c1)c1cc2c(s1)-c1ccccc1CC2 | inactive
109 | CC(C)(C)Nc1nc(-c2ccccn2)nc2ccccc12 | inactive
110 | CC(C)(C)NC(=O)/C=C/c1ccc(C(F)(F)F)cc1 | inactive
